Tests used:
[1] = system: Botulinum neurotoxin type F light chain protease (Clostridium botulinum); experiment: Clostridium botulinum type F light chain protease inhibitors, microsphere substrate cleavage, validation (AID 588459); conditions: multiplex microsphere protease substrate cleavage assay, flow cytometry; at 10 µM; stronger effect = higher value
[2] = biological target: Botulinum neurotoxin type A (Clostridium botulinum) (UniProt P0DPI0); experiment: BoNT/A light chain protease inhibitors, biochemical, multiplex microsphere flow cytometry, validation set (AID 588460); conditions: at 10 µM, stronger effect = higher value
Sequence of Botulinum neurotoxin type A (Clostridium botulinum) (P0DPI0 whole entry, looked up): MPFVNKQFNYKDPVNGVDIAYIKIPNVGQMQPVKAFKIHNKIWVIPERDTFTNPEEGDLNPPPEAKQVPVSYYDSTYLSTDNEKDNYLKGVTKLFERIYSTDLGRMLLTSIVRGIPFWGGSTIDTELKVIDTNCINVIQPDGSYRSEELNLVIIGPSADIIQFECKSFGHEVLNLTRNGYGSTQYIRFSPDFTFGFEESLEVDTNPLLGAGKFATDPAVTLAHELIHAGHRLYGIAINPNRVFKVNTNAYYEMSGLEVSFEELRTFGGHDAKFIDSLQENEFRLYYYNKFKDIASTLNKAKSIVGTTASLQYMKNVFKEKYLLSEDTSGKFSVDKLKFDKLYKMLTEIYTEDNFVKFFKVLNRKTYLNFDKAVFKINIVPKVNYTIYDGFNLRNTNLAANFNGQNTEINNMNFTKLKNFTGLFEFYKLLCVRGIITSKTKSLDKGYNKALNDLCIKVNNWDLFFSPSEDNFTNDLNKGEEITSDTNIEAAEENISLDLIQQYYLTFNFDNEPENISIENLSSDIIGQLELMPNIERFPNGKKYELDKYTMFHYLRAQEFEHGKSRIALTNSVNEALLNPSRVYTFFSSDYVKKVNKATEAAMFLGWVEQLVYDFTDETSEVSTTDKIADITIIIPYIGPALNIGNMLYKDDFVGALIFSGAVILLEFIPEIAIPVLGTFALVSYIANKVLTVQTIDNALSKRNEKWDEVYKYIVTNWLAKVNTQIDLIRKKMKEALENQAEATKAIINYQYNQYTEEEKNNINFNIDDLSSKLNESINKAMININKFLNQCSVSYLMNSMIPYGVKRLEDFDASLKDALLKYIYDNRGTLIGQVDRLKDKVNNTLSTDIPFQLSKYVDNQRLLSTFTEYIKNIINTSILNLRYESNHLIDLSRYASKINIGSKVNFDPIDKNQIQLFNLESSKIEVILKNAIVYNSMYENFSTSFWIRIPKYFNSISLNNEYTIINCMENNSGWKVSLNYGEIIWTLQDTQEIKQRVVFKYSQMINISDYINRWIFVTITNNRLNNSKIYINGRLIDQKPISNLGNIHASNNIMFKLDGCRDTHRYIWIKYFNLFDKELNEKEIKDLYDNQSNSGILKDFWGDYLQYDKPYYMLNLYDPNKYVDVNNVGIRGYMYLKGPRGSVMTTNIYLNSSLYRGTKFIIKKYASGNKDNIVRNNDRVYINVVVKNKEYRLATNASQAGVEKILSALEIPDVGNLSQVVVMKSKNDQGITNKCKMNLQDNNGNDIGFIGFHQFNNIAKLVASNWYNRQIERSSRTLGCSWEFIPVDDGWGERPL

[3] = biological target: Lethal factor (Bacillus anthracis) (UniProt P15917); experiment: Bacillus anthracis lethal factor inhibition, microsphere flow cytometry protease assay, validation at 10 µM (AID 588461); conditions: multiplex microsphere protease cleavage assay, stronger effect = higher value
Sequence of Lethal factor (Bacillus anthracis) (P15917 whole entry, looked up): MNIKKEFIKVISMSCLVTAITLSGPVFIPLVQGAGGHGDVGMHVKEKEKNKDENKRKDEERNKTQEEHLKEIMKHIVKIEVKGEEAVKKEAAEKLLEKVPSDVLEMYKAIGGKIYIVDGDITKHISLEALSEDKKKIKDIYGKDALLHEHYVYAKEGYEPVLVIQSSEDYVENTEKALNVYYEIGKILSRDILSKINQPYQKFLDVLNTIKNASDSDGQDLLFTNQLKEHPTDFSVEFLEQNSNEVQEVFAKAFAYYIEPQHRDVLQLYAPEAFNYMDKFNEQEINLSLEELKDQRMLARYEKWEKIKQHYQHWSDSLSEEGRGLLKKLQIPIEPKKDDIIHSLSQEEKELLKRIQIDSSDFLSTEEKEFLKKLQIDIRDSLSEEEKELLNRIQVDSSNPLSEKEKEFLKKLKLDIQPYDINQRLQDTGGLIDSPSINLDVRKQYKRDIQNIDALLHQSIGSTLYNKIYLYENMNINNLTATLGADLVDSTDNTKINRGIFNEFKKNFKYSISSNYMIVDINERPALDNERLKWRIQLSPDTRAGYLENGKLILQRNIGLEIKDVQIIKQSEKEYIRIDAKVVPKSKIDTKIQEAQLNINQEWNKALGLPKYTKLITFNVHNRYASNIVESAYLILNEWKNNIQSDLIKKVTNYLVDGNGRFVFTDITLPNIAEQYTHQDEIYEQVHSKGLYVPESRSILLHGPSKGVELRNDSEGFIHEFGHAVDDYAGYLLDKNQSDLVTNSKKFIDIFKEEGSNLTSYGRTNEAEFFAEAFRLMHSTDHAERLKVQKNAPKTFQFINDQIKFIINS

Measured: inhibition

C[C@H](NC(=O)C1(c2ccccc2)CCN(C(=O)[C@H]2CSCN2C(=O)OC(C)(C)C)CC1)C(=O)O
inactive: [1] -0.9% | [2] -2% | [3] -10.5%

CC(=O)[C@H]1CC[C@H]2[C@@H]3CCC4=CC(=O)CC[C@]4(C)[C@H]3[C@H](O)C[C@]12C
inactive: [1] -0.3% | [2] -1.3% | [3] -5.3%

COc1ccc2[nH]c3c(c2c1)CCn1c-3nc2ccccc2c1=O
inactive: [1] 7% | [2] 2.2% | [3] 4.4%

Cc1ncc([N+](=O)[O-])n1CC(O)CCl (stereo not given)
inactive: [1] 3.5% | [2] -0.1% | [3] 2.5%

O=C(O)CCSc1nc2ccccc2s1
inactive: [1] -0.7% | [2] -1.2% | [3] -9.8%

Cc1ccc2nc(C)c3c(c2c1)OC(C(C)(Cl)Br)C3 (stereo not given)
inactive: [1] -0.4% | [2] -0.5% | [3] 3.2%

CCc1nc2ccccc2c(NC(=O)CN2CC(C)CC(C)C2)c1C (stereo not given)
inactive: [1] -2% | [2] 0.8% | [3] 0.9%

O=C(Nc1ncc2c(n1)CC(c1ccco1)CC2=O)c1ccco1 (stereo not given)
inactive: [1] -2.6% | [2] -3.2% | [3] -10.4%

CCCCN1C[C@H](O)[C@@H](O)[C@H](O)[C@H]1CO
inactive: [1] 1.9% | [2] -1% | [3] 0.7%

CCN1C(=O)C(CC(=O)Nc2ccc(OC)cc2)N(CCc2ccc(F)cc2)C1=S (stereo not given)
inactive: [1] 0.2% | [2] 1.4% | [3] 1.4%

Source: PubChem BioAssay
